Only some compounds are listed: those with a hit (about 7.5% of all), similar ones and a draw of the others.
SMN2 splice enh: qHTS Assay for Enhancers of SMN2 Splice Variant Expression. Potency, µM (highest dose often 46.1 µM), for inactives: at the top dose activity change, positive = activation, usual class: activators. hit rate 2.8% among 210,000. AID 1458, 2008. HEK293 SMN2-luciferase splicing reporter, luminescence, 30-36 h; also: % of control where 0% means no effect; nearly all actives have a fitted effect of over 55% in size
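qHTS luciferase splicing reporter: luminescence rises when SMN2 exon 7 is included in transfected HEK293 cells. Compound exposure lasted 30-36 h at 37C, with 4.5 mM final sodium butyrate as control, followed by a ONE-Glo read.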
NPC1 promoter act: qHTS Assay for NPC1 Promoter Activators; hit rate 2.4% among 320,000; Huh7 NPC1 promoter luciferase reporter, 24 h; Potency, µM (titrated, usually from 9.22 µM), for the others: at the highest dose activation, hits mostly activators; AID 485313, 2010; also: % of control where 0% means no effect; nearly all actives have a fitted effect of over 60% in size
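Huh7 reporter cells (NPC1 promoter driving luciferase) are dosed with compound for 24 h at 37 °C, 5% CO2; luciferase detection reagent is then added and luminescence measured after 10 min at ambient temperature.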
Rab9 promoter act: qHTS Assay for Rab9 Promoter Activators. Potency, µM (doses to about 9.22 µM), without a hit: at the top dose activation, negative = inhibition, most hits filed as activators. hit rate 2.8% among 320,000. Huh7 Rab9 promoter-luciferase reporter, luminescence, 24 h; also: % of control where 0% means no effect; nearly all actives have a fitted effect of over 60% in size
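Cells were plated at 1500 per well in reduced-serum medium with 10% FBS and left 2 h. Compound in DMSO was then added for 24 h at 37 °C. Reporter signal was read by luminescence after 10 min with luciferase detection reagent.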
FLuc counter: qHTS profiling assay for firefly luciferase inhibitor/activator using purifed enzyme and Km concentrations of substrates (counterscreen for miR-21 project). Luciferin 4-monooxygenase (Photinus pyralis), P08659. purified FLuc, Km substrates, luminescence inhibition. Potency, µM (highest dose often 57.5 µM), for the others: at the top dose activity change, negative = inhibition, usual class: inhibitors. hit rate 6.9% among 360,000;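 also: plate controls were vehicle for no effect and reference inhibitor for full effect; nearly all actives have a fitted effect of over 55% in size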
Target sequence (P08659 whole entry, looked up): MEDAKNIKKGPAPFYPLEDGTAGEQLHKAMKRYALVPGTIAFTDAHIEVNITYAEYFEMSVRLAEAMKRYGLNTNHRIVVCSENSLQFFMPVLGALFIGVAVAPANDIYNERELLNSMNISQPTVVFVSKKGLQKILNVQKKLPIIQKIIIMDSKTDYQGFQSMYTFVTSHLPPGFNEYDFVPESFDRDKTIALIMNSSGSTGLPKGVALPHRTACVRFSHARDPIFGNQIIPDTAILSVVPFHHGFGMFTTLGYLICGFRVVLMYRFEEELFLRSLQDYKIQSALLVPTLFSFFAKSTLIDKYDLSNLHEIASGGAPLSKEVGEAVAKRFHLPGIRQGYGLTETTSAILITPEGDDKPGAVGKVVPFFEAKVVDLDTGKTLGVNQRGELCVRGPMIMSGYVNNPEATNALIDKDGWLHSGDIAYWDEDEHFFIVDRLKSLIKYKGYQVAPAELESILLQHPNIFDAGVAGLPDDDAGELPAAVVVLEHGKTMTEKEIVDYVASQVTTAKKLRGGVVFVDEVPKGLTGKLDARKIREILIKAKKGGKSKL
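Purified P. pyralis luciferase, 10 nM final, with Km-level 10 uM D-luciferin and 10 uM ATP in 50 mM Tris acetate pH 7.5, 10 mM Mg acetate, 0.01% Tween-20, 0.05% BSA; 6-point qHTS titration about 60 µM downward; luminescence read.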
KinaseGlo FLuc: Counterscreen for Luciferase (Kinase-Glo TM) Inhibition. Kinase-Glo luciferase, ATP luminescence, 8 min. Potency, µM (doses to about 38.3 µM), for the others: top-dose activity change, negative = inhibition, hits mostly inhibitors. hit rate 0.28% among 200,000; also: % is scaled to controls: 0 for no effect and ±100 for the full control effect; nearly all actives have a fitted effect of over 60% in size
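Light output from Kinase-Glo luciferase with luciferin and 10 uM ATP in 50 mM imidazole pH 7.2, KCl, MgCl2, Tween 20, BSA; compound pin-delivered, 8-min ambient incubation, then luminescence read.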
ELG1 genotoxic: qHTS screen for small molecules that induce genotoxicity in human embryonic kidney (HEK293T) cells expressing luciferase-tagged ELG1. AID 504466, 2011. hit rate 1.3% among 330,000. HEK293T ELG1-luciferase reporter, luminescence, 16 h. Potency, µM (doses to about 46 µM), without a hit: at the top dose activity change, positive = activation, most hits filed as activators; also: % of control where 0% means no effect; nearly all actives have a fitted effect of over 60% in size
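Luminescence read-out: rising ELG1-luciferase signal, reflecting elevated ELG1 protein under genetic stress, flags genotoxic compounds. Cells were treated for 16 hr at 37 °C before ONE-Glo detection.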
Active calls of the source: *; [ ] = remark or other dose. Calls follow the shape of the dose curve; as a rule, active = well fitted curve in the direction sought with a large enough effect; inconclusive = small, poorly fitted or top-dose-only effect, or another doubt; inactive = no such curve, though single readings can be large; an effect the other way counts as inactive or inconclusive. Potency is read from the fitted curve at half-maximal effect.

O=C(Nc1ccc(Oc2ccsc2C(=O)O)cc1)c1ccccc1F was read as NPC1 promoter act 18%, Rab9 promoter act -1%, FLuc counter 17µM* and ELG1 genotoxic 6%.
`CC(C)OC(=O)CSc1nc2ccccc2s1` gave SMN2 splice enh -20%, NPC1 promoter act 1%, Rab9 promoter act -1%, FLuc counter 24µM*, KinaseGlo FLuc -6% and ELG1 genotoxic inconclusive.
For Cc1cnc(NC(=O)COc2cccc3c2OC(C)(C)C3)s1 the results were SMN2 splice enh 20µM*, NPC1 promoter act -2%, Rab9 promoter act -1%, FLuc counter -4%, KinaseGlo FLuc 0% and ELG1 genotoxic -3%.
`O=C(NCc1nc2ccccc2[nH]1)c1ccco1` gave SMN2 splice enh 6%, NPC1 promoter act 2%, Rab9 promoter act 5%, FLuc counter 1%, KinaseGlo FLuc 1% and ELG1 genotoxic 20%.
O=C(/C=C/c1cccs1)c1ccc(NC(=O)c2ccccc2F)cc1 was read as SMN2 splice enh 4%, NPC1 promoter act 12%, Rab9 promoter act 20%, FLuc counter 3µM*, KinaseGlo FLuc -1% and ELG1 genotoxic 22%.
`Cc1csc2nc(-c3cccc(NC(=O)c4ccccc4F)c3)cn12` gave FLuc counter 6.7µM*.
`O=C(NCc1ccccn1)Nc1cc(Cl)ccc1Cl` gave NPC1 promoter act 73%, Rab9 promoter act 3.2µM*, FLuc counter 1.2µM* and ELG1 genotoxic -7%.
`CCOc1ccc(-c2cc(CCCC(=O)NCCC(C)C)no2)cc1` gave SMN2 splice enh -12%, NPC1 promoter act 17%, Rab9 promoter act 25%, FLuc counter 6µM*, KinaseGlo FLuc 0% and ELG1 genotoxic 4%.
Screening COc1ccc(C2CC(=O)N(Cc3ccccc3)c3c2c(C)nn3-c2nc(C)cc(C)n2)c(OC)c1 (stereo not given) returned FLuc counter -3%.
O=C(CCCn1c(=O)c2cccn2c2ccccc21)Nc1cccc(Cl)c1 was read as FLuc counter 12µM*.
`Cc1c(CN2CCCC(C(=O)c3cccc(OC(C)C)c3)C2)c(=O)n(-c2ccccc2)n1C` (stereo not given) gave SMN2 splice enh -23%, NPC1 promoter act 0%, Rab9 promoter act 0%, FLuc counter -1%, KinaseGlo FLuc 1% and ELG1 genotoxic 1%.
Screening CCc1nnc(NC(=O)CSc2nc(-c3ccccc3)cc(-c3ccc(F)cc3)c2C#N)s1 returned SMN2 splice enh -16%, NPC1 promoter act -7%, Rab9 promoter act -2%, FLuc counter 6%, KinaseGlo FLuc -3% and ELG1 genotoxic 2%.
CC(=O)Nc1nonc1-c1nnc(SCC(=O)Nc2cc(C)ccc2C)n1-c1ccccc1 was read as FLuc counter 5%.
Screening CN1CCc2c(sc3c2C(=O)NC(c2cccc(OC(=O)c4cccs4)c2)N3)C1 (stereo not given) returned SMN2 splice enh inconclusive, NPC1 promoter act 1%, Rab9 promoter act 3%, FLuc counter 17µM*, KinaseGlo FLuc 2% and ELG1 genotoxic 19%.
`NC(=O)c1ccccc1NC(=O)/C=C/C(=O)O` gave SMN2 splice enh -27%, NPC1 promoter act -2%, Rab9 promoter act 1%, FLuc counter 6%, KinaseGlo FLuc 7% and ELG1 genotoxic 2%.

Source: PubChem (National Center for Advancing Translational Sciences (NCATS))
